Data taken from PMC4336329 (PLoS ONE, 2015).
Screen size: about 310,000 compounds; about 14,000 (4.5%) showed an effect of 50% or more. The effect is printed as a negative number. Many of the other results were omitted from the sample, so strong results are more common in it than they were.

biological target: human ether-à-go-go-related gene (hERG) potassium channel (human, UniProt Q12809); assay: primary screen, population patch clamp on CHO cells stably expressing hERG; higher = less effect of the substance
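Note: peak tail current of the secondary pulse compared with the same well before compound.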

Chain of human ether-à-go-go-related gene (hERG) potassium channel (Q12809 whole entry, looked up): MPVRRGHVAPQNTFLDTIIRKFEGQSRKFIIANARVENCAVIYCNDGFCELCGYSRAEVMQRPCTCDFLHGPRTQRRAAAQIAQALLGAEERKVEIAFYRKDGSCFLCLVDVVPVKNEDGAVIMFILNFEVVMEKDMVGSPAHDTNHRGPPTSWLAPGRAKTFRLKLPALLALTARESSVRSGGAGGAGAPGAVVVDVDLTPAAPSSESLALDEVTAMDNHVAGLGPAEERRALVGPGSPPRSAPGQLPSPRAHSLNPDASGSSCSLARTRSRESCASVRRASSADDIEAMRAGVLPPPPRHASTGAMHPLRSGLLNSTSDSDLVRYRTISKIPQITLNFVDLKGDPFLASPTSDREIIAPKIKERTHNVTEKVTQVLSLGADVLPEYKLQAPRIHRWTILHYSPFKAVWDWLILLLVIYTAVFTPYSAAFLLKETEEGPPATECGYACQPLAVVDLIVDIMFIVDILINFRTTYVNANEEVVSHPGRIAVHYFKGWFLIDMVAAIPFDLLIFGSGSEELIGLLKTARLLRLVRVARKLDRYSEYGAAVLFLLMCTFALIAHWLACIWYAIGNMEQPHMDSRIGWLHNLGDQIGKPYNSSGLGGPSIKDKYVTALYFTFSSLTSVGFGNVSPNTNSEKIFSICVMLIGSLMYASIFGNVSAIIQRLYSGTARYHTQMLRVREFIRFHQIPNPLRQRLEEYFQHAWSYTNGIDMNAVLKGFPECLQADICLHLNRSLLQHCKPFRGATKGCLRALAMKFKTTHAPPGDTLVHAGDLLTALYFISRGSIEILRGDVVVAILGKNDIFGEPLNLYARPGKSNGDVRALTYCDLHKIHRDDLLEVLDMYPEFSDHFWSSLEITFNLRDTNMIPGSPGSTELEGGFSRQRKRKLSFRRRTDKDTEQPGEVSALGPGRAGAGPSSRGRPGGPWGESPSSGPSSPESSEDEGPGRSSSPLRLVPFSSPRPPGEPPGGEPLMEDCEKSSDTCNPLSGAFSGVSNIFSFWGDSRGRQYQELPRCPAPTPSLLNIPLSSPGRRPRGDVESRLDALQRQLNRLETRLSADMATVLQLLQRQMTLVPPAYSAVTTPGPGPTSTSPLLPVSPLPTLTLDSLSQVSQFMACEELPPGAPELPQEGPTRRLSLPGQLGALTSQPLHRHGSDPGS

Compared with `CCSc1cc(C)nc2ncnn12`, `COc1ccc(C(C)(C)C)cc1NC(=O)COC(=O)c1nc2nccc(C)n2n1` is higher in “hERG current change (%, negative = inhibition) at 10uM” value: -0.742% for the first, 3.17% for the second.

Going from `CC1CCCN(C(=O)C2CCN(Cc3ccc4c(c3)OCO4)CC2)C1.O=C(O)C(=O)O` (stereo not shown) to `CCOC(=O)C1=C(CN2CCN(C(=O)OCC)CC2)NC(=O)NC1c1ccc2c(c1)OCO2` (stereo not shown), the “hERG current change (%, negative = inhibition) at 10uM” value falls from -0.604% to -18.4%.

First: COC(=O)c1cccc(NC(=O)Cn2nnc3ccccc32)c1
Second: COc1ccc(C)cc1Cn1nnc2ccccc21
The “hERG current change (%, negative = inhibition) at 10uM” value of the first is higher: 0.234% for the first, -4.34% for the second.

Compared with `COc1cc(C2NC(=O)NC(C)=C2[N+](=O)[O-])cc(OC)c1OC` (stereo not shown), `CCOC(=O)C1=C(C)NC(=O)NC1c1ccc(OC(=O)c2ccco2)cc1` (stereo not shown) is lower in “hERG current change (%, negative = inhibition) at 10uM” value: 9.03% for the first, -2.08% for the second.

Compared with `CCn1c(=O)c2sccc2n2c(CCCC(=O)NCCc3ccc(S(N)(=O)=O)cc3)nnc12`, `COc1ccc(CCc2nnc(CCC(=O)N(C)Cc3ccnc4ccccc34)o2)cc1` is lower in “hERG current change (%, negative = inhibition) at 10uM” value: -4.96% for the first, -37.7% for the second.

Going from `O=C(NCC1CC1)[C@@H]1C[C@H]1[C@@H](NP(=O)(c1ccccc1)c1ccccc1)c1ccccc1` to `O=C(Nc1ccccc1)N(CCc1nc2ccccc2[nH]1)C1CCCC1`, the “hERG current change (%, negative = inhibition) at 10uM” value falls from -13.9% to -24%.

First: CC(=O)Nc1ccccc1C(=O)OCc1ccccc1F
Second: Cc1ccc(NC(=O)Nc2cccc3ccccc23)cc1
The “hERG current change (%, negative = inhibition) at 10uM” value of the first is lower: 3.58% for the first, 19.5% for the second.

Compared with `N#CCCn1cc(C(=O)Nc2ccccc2Cl)c(-c2ccc([N+](=O)[O-])cc2)n1`, `N#CCCn1cc(C(=O)Nc2ccccc2Br)c(-c2ccc([N+](=O)[O-])cc2)n1` is higher in “hERG current change (%, negative = inhibition) at 10uM” value: -64.4% for the first, -46.9% for the second.

Compared with `COc1ccc(-c2nn(CCC#N)cc2C(=O)NCc2ccccc2)cc1OC`, `COc1ccc(-c2nn(CCC#N)cc2C(=O)NCc2ccccc2)cc1[N+](=O)[O-]` is lower in “hERG current change (%, negative = inhibition) at 10uM” value: -42.3% for the first, -59.7% for the second.

Going from `N#CCCn1cc(C(=O)Nc2ccccc2Cl)c(-c2ccc(F)cc2)n1` to `COc1ccc(NC(=O)c2cn(CCC#N)nc2-c2ccccc2)cc1`, the “hERG current change (%, negative = inhibition) at 10uM” value falls from 14% to -7.59%.

Compared with `N#CCCn1cc(C(=O)Nc2ccc(C(=O)O)cc2)c(-c2ccc([N+](=O)[O-])cc2)n1`, `N#CCCn1cc(C(=O)Nc2ccc([N+](=O)[O-])cc2)c(-c2ccccc2)n1` is lower in “hERG current change (%, negative = inhibition) at 10uM” value: 23.2% for the first, -80.1% for the second.

First: COc1ccc(-c2nn(CCC#N)cc2C(=O)Nc2ccccc2Br)cc1[N+](=O)[O-]
Second: O=C(Nc1ccc([N+](=O)[O-])cc1)c1cc(-c2ccccn2)nc2c(Cl)cccc12
The “hERG current change (%, negative = inhibition) at 10uM” value of the first is lower: -39.6% for the first, 33% for the second.

First: Cc1cc(C=C2C(=O)N(C)C(=O)N(C)C2=O)c(C)n1-c1ccccc1
Second: C=C1c2ccc(C)cc2NC(=O)N1c1ccccc1
The “hERG current change (%, negative = inhibition) at 10uM” value of the first is higher: 17.5% for the first, -1.2% for the second.

Compared with `FC(F)(F)c1cc(-c2cccs2)nc(N2CCOCC2)n1`, `CCCCn1c(Cc2ccccc2)nnc1SCC(=O)N1CCOCC1` is lower in “hERG current change (%, negative = inhibition) at 10uM” value: 1.94% for the first, 0.754% for the second.

Compared with `CC(C)N(Cc1nc(-c2ccccc2)no1)C(=O)c1ccc(Br)o1`, `Cc1cc(OC(C)C)c2c(-c3ccccc3)cc(=O)oc2c1` is higher in “hERG current change (%, negative = inhibition) at 10uM” value: -18.8% for the first, 16.2% for the second.

Compared with `O=CN1CCN(S(=O)(=O)c2ccc(Cl)c(C(=O)O)c2)CC1`, `Cc1noc(C)c1COc1ccccc1C(=O)N1CCN(S(=O)(=O)c2ccccc2F)CC1` is lower in “hERG current change (%, negative = inhibition) at 10uM” value: -2.45% for the first, -19.2% for the second.

First: C/C(=N\NC(=O)Cn1nc(C)c([N+](=O)[O-])c1C)c1ccco1
Second: Cn1c(N)c(C(=O)COC(=O)c2ccco2)c(=O)n(C)c1=O
The “hERG current change (%, negative = inhibition) at 10uM” value of the first is higher: 26% for the first, 5.09% for the second.

Going from `COc1ccc(N=C2CCCN2CC(N)=O)cc1.Cl` to `COc1ccc(CN2CCN(C(=O)c3ccco3)CC2)cc1`, the “hERG current change (%, negative = inhibition) at 10uM” value falls from -0.486% to -12.3%.

Going from `C#Cc1cccc(-n2nnc(C(C)=O)c2C)c1` to `Cc1c(C#N)c2ncnc(N)c2n1-c1ccccc1`, the “hERG current change (%, negative = inhibition) at 10uM” value falls from 15.5% to 5.64%.

First: CCOC(=O)C1=C(CN2CCN(C(=O)c3ccco3)CC2)NC(=O)NC1c1ccc(OC(C)C)cc1 (stereo not shown)
Second: CCOC(=O)C1=C(CN2CCN(C(=O)c3ccco3)CC2)NC(=O)NC1c1ccc(OC)cc1 (stereo not shown)
The “hERG current change (%, negative = inhibition) at 10uM” value of the first is lower: -69.3% for the first, -64.9% for the second.

Compared with `CCOC(=O)C1=C(CN2CCN(C(=O)c3ccco3)CC2)NC(=O)NC1c1ccc(C)cc1` (stereo not shown), `CCOC(=O)C1=C(CN2CCN(C(=O)c3ccco3)CC2)NC(=O)NC1c1ccc(F)cc1` (stereo not shown) is higher in “hERG current change (%, negative = inhibition) at 10uM” value: -63.2% for the first, -62.9% for the second.

Compared with `CCOC(=O)C1=C(CN2CCN(C(=O)c3ccco3)CC2)NC(=O)NC1c1ccccc1` (stereo not shown), `CCOC(=O)C1=C(CN2CCN(C(=O)c3ccco3)CC2)NC(=O)NC1c1ccc(Cl)cc1` (stereo not shown) is higher in “hERG current change (%, negative = inhibition) at 10uM” value: -43.7% for the first, -35% for the second.

Going from `CC(C)Oc1ccc(C(=O)N2CCN(C(=O)c3ccco3)CC2)cc1` to `COc1ccccc1N1CCN(C(=O)Cn2ncc3c([nH]c4ccccc43)c2=O)CC1`, the “hERG current change (%, negative = inhibition) at 10uM” value rises from -29.6% to 4.74%.

First: CCOC(=O)C1=C(CN2CCCCCC2)NC(=O)NC1c1ccc2c(c1)OCO2 (stereo not shown)
Second: CCOC(=O)C1=C(CN2CCC(C)CC2)NC(=O)NC1c1ccc(Cl)cc1 (stereo not shown)
The “hERG current change (%, negative = inhibition) at 10uM” value of the first is lower: -48.2% for the first, -37.6% for the second.

Going from `CN(C)/C=C1\SC(=S)N(c2ccc(Br)cc2)C1=O` to `O=C1N=C(N2CCCCC2)S/C1=C\c1ccc(Cl)cc1`, the “hERG current change (%, negative = inhibition) at 10uM” value rises from -4.75% to 9.15%.

First: CN(/N=C/Cc1nnnn1-c1ccc(Cl)cc1)c1ccccc1
Second: CN(C)c1ccc(/C=N/NC(=O)c2ccc(-n3cnnn3)cc2)cc1
The “hERG current change (%, negative = inhibition) at 10uM” value of the first is lower: -7.54% for the first, 10.8% for the second.

Going from `NC1=C([N+](=O)[O-])C(c2ccc3c(c2)OCO3)c2c(c3ccccc3oc2=O)O1` (stereo not shown) to `CCCN(Cc1nnc(-c2ccccc2Cl)o1)C(=O)c1oc2ccccc2c1C`, the “hERG current change (%, negative = inhibition) at 10uM” value rises from -21.3% to -13.1%.

Going from `O=C(Nc1cc2c3c(c1)CC(=O)N3CCC2)C1CCCCC1` to `CC1CCCCC1NC(=O)CCCCCn1c(=S)[nH]c2ccccc2c1=O` (stereo not shown), the “hERG current change (%, negative = inhibition) at 10uM” value rises from -5.43% to 7.63%.

First: Cc1cccc(C)c1NC(=O)CSc1nnc(CCCCCNC(=O)OC(C)(C)C)o1
Second: CC(C)(C)OC(=O)NCCCCCc1nnc(SCC(=O)Nc2cccc(Cl)c2)o1
The “hERG current change (%, negative = inhibition) at 10uM” value of the first is higher: -17.8% for the first, -50.7% for the second.

First: CC(C)(C)OC(=O)NCCc1nnc(SCC(=O)Nc2cccc(Cl)c2)o1
Second: CC(C)(C)NC(=O)Cn1nnc(-c2cccs2)n1
The “hERG current change (%, negative = inhibition) at 10uM” value of the first is higher: 6.91% for the first, -4.07% for the second.

Compared with `COc1cccc(C(=O)C2CCCN(C(=O)CCc3scnc3C)C2)c1` (stereo not shown), `COc1ccc(NC(=O)c2sc(NC(=O)COc3ccccc3)nc2C)cc1` is higher in “hERG current change (%, negative = inhibition) at 10uM” value: -12.7% for the first, 1.76% for the second.

First: CCOC(=O)c1cnn(-c2ccccc2)c1NC(=O)CN1CCOCC1
Second: CCOc1ccc2nc(NS(=O)(=O)Cc3ccccc3)sc2c1
The “hERG current change (%, negative = inhibition) at 10uM” value of the first is higher: 16.1% for the first, 9.15% for the second.

Compared with `COc1ccc(-c2nc(C)ncc2-c2csc(C)n2)c(O)c1`, `Cc1ccc(C)c(OCC(=O)N(Cc2nnc(-c3ccccc3Cl)o2)C2CC2)c1` is lower in “hERG current change (%, negative = inhibition) at 10uM” value: 11% for the first, -20.9% for the second.

First: CCNc1ccc(C2(O)C(=O)c3ccccc3C2=O)cc1
Second: CNc1ccc(C2(O)C(=O)c3ccccc3C2=O)cc1
The “hERG current change (%, negative = inhibition) at 10uM” value of the first is higher: 12.6% for the first, -66.1% for the second.

Going from `CN(C)c1ccc(C2(O)C(=O)c3ccccc3C2=O)cc1` to `CCCN(Cc1nnc(-c2ccccc2Cl)o1)C(=O)COc1ccc(Cl)cc1`, the “hERG current change (%, negative = inhibition) at 10uM” value falls from 23.4% to -60.5%.

Compared with `O=c1[nH]c(=S)n(C2CC2)c(O)c1C=Nc1cccc(C(F)(F)F)c1`, `CSc1cccc(N2CC(C(=O)N(Cc3nnc(-c4ccccc4Cl)o3)C3CC3)CC2=O)c1` (stereo not shown) is lower in “hERG current change (%, negative = inhibition) at 10uM” value: 12.8% for the first, -55.5% for the second.

Going from `Cc1cccc(NC(=O)NC2(C)CCS(=O)(=O)C2)c1` (stereo not shown) to `CC1(NC(=O)Nc2ccccc2)CCS(=O)(=O)C1` (stereo not shown), the “hERG current change (%, negative = inhibition) at 10uM” value falls from 6.52% to -53%.

Going from `CC1(NC(=S)Nc2ccccc2)CCS(=O)(=O)C1` (stereo not shown) to `O=C(Nc1nccs1)c1nc[nH]c1C(=O)NCc1ccccc1`, the “hERG current change (%, negative = inhibition) at 10uM” value falls from 13.8% to 3.34%.

Going from `C/C(=N/NC(=O)CCC(=O)Nc1ccc(Br)cc1)c1ccc(Br)cc1` to `CCC(=O)c1ccc(OCC(=O)N(Cc2nnc(-c3ccccc3Cl)o2)C2CC2)cc1`, the “hERG current change (%, negative = inhibition) at 10uM” value falls from 12.7% to -67.2%.

Compared with `COc1ccccc1OCC(=O)N(Cc1nnc(-c2ccccc2Cl)o1)C1CC1`, `N#Cc1ccccc1OCC(=O)N(Cc1nnc(-c2ccccc2Cl)o1)C1CC1` is lower in “hERG current change (%, negative = inhibition) at 10uM” value: -44.2% for the first, -48.7% for the second.

Going from `Cc1ccc(CN2CC(C(=O)N(Cc3nnc(-c4ccccc4Cl)o3)C3CC3)CC2=O)cc1` (stereo not shown) to `CCOc1ccccc1N1CC(C(=O)N(Cc2nnc(-c3ccccc3Cl)o2)C2CC2)CC1=O` (stereo not shown), the “hERG current change (%, negative = inhibition) at 10uM” value rises from -45.2% to -16.8%.

First: O=C1OC(CC(=O)N(Cc2nnc(-c3ccc(Cl)cc3)o2)C2CC2)c2ccccc21 (stereo not shown)
Second: O=C1OC(CC(=O)N(Cc2nnc(-c3ccccc3Cl)o2)C2CC2)c2ccccc21 (stereo not shown)
The “hERG current change (%, negative = inhibition) at 10uM” value of the first is lower: -67.8% for the first, -40.3% for the second.

In the case of `Cc1ccc(C(=O)N(Cc2nnc(-c3ccc(Cl)cc3)o2)C2CC2)o1`, the “hERG current change (%, negative = inhibition) at 10uM” value is reported as -32.6%.
